This experiment has as its system RIPK2.
The compound `COc1ccc(Nc2nccc(N3CCC(NS(=O)(=O)c4ccc(NC(C)=O)cc4)C3)n2)cc1` (stereo not shown) [GSK1379729] yielded a Kd of over 10 µM.
Take `Nc1ncnc2c1ncn2-c1cccc(F)c1` [SKF-97560]: the Kd was over 10 µM.
Compound `COc1cc2nccc(Nc3cccc(Oc4ccccc4)c3)c2cc1OC.Cl` [GW284543] came in with a Kd of 0.44 µM.
Compound `Nc1nc(-c2ccccc2F)c(-c2ccnc3ccccc23)s1` [GW560459] showed a Kd of over 10 µM.

The values are drawn from PMC5540273 (PLoS ONE, 2017).
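Also: kd values determined as follow-up on hits from a single-replicate KINOMEscan panel screen.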
